Source: PubChem BioAssay (NCI)
About 79,000 compounds went through this panel and 15% of them were active in at least one assay; those are over-represented in the sample as a whole. No stated cut-off is given here; in the data, active means growth inhibition above about 70%; inactive means the rest.

Tests used:
[1] = NCI Yeast Anticancer Drug Screen. Data for the rad50 strain (AID 155);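 further: 0% = growth of vehicle-only cultures of the same strain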; conditions: S. cerevisiae rad50 strain growth inhibition; at 50.0 µM; hits give high values
In short: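 Inhibition values express reduced yeast growth in compound-treated cultures relative to vehicle-treated controls.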

[2] = NCI Yeast Anticancer Drug Screen. Data for the mec2-1 strain (AID 157); conditions: S. cerevisiae mec2-1 strain, at 50.0 µM, hits give high values
In short: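 Cells of the genetically defined mec2-1 yeast strain are incubated with test compound. Inhibition of growth is calculated against vehicle-treated controls.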

[3] = NCI Yeast Anticancer Drug Screen. Data for the sgs1 mgt1 strain (AID 161);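 further: 0% = growth of cultures given vehicle only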; conditions: S. cerevisiae sgs1 mgt1 strain, at 50.0 µM, hits give high values
In short: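 Test agents were incubated with a DNA-repair-mutant yeast strain. Growth was then read and compared against vehicle-treated controls.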

[4] = NCI Yeast Anticancer Drug Screen. Data for the cln2 rad14 strain (AID 165);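 further: 0% = growth equal to vehicle treated cultures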; conditions: S. cerevisiae cln2 rad14 strain, at 50.0 µM, hits give high values
In short: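 The screen exposed genetically defined yeast (cln2 rad14) to test compounds and scored growth inhibition relative to vehicle-treated controls.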

[5] = NCI Yeast Anticancer Drug Screen. Data for the bub3 strain (AID 167); conditions: S. cerevisiae bub3 mutant strain, at 50.0 µM, hits give high values
In short: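 Steps: expose the mutant yeast strain to compound; grow alongside vehicle-treated cultures; measure growth; express inhibition against the vehicle cultures.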

[6] = NCI Yeast Anticancer Drug Screen. Data for the mlh1 rad18 strain (AID 175); conditions: S. cerevisiae mlh1 rad18 strain growth inhibition; at 50.0 µM; hits give high values
In short: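 Compound-treated yeast growth, normalised to vehicle controls. Strain bears defined DNA repair mutations.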

Measured: growth inhibition

Nc1nc(-c2ccc([N+](=O)[O-])cc2)cc(-c2cc(-c3ccc([N+](=O)[O-])cc3)nc(N)n2)n1
inactive: [1] 5.05% | [2] 6.7% | [3] -9.8% | [4] 14.7% | [5] -17.4% | [6] 6.6%

Nc1ccc2c(c1)C1C(C3C2C2(Cl)C(Cl)=C(Cl)C3(Cl)C2(Cl)Cl)C2(Cl)C(Cl)=C(Cl)C1(Cl)C2(Cl)Cl (configuration not stated)
inactive: [1] 33.6% | [2] 24.9% | [3] 21.9% | [4] 24.1% | [5] 50.1% | [6] 39.5%

CC(=O)Nc1nc(NC(C)=O)c2[nH]c(CO)nc2n1
inactive: [1] -4.2% | [2] -10.4% | [3] -11.8% | [4] -33.6% | [5] -61.3% | [6] -11.7%

CN(C)[C@@H]1C(=O)C(C(=O)NCNc2cccc(C(=O)O)c2C(=O)O)=C(O)[C@@]2(O)C(=O)C3=C(O)c4c(O)cccc4[C@@](C)(O)[C@H]3C[C@@H]12
inactive: [1] 2.95% | [2] 6.45% | [3] 21.8% | [4] -17.2% | [5] -1.1% | [6] 31.4%

S=C(Cc1ccc2ccccc2c1)N1CCOCC1
inactive: [1] 29.4% | [2] 1.95% | [3] -2.1% | [4] 23.6% | [5] 30.4% | [6] 12.9%

N#C/C(c1nc2ccccc2[nH]1)=c1\s/c(=C(/N)O)c(=N)n1-c1ccccc1
inactive: [1] -31.6% | [2] -26% | [3] -32.4% | [4] -30.1% | [5] -34.1% | [6] -47.6%

O=C(COc1ccccc1)NCc1ccc(Cl)cc1
inactive: [1] 2.4% | [2] 2.05% | [3] 5.8% | [4] 7.15% | [5] 26.9% | [6] 21.9%

C/C(=N/NS(=O)(=O)c1ccc(C)cc1)C(C)C
inactive: [1] 3.05% | [2] 1.75% | [3] 10.8% | [4] -6.85% | [5] 3.4% | [6] 23.8%

CC1(C)OC2CC3COC(=O)C3CC2O1 (configuration not stated)
inactive: [1] 9.35% | [2] -4.85% | [3] -8.45% | [4] 1.6% | [5] 30.2% | [6] 17.9%

CC(C)OC(=O)C(C)(OC(=O)c1ccccc1)c1ccccc1 (configuration not stated)
inactive: [1] 5.35% | [2] -14.8% | [3] 4.35% | [4] -13.1% | [5] 19.1% | [6] 14.3%

CN1CN=C(Sc2ccc(Cl)cc2[N+](=O)[O-])NC1
inactive: [1] -22.2% | [2] -35.9% | [3] -22.1% | [4] -5% | [5] -6.9% | [6] -11.7%

c1ccc2c(c1)CCCN2c1nc(N2CCCC2)nc(N2CCOCC2)n1
inactive: [1] -11.6% | [2] -21.8% | [3] 4.4% | [4] 7.25% | [5] 5.45% | [6] -8.25%

Cc1cccnc1NC=O
inactive: [1] -10.7% | [2] -12.2% | [3] -4.8% | [4] -17.6% | [5] -24.7% | [6] -9.7%

O=C(N=Nc1c(O)[nH]c2ccc(Br)cc12)c1ccco1
inactive: [1] 24.2% | [2] 28.8% | [3] 43.2% | [4] 14.7% | [5] 43.2% | [6] 43%

CCC1([N+](=O)[O-])COC2(CCCCC2)OC1
inactive: [1] 6.95% | [2] 23.7% | [3] -11.4% | [4] -1.35% | [5] 13.6% | [6] -13.1%

Cc1cc(NC(=O)NCCCCCCNC(=O)Nc2cc(C)on2)no1
inactive: [1] 4.95% | [2] 1.2% | [3] 1.7% | [4] -7.75% | [5] 14.6% | [6] 0.35%

COc1cc2c(cc1OC)C(C(CBr)CBr)N(C1CCCC1)CC2 (configuration not stated)
inactive: [1] -8.2% | [2] -15.3% | [3] 13.6% | [4] -19.9% | [5] -12.4% | [6] 11.6%

COc1ccccc1NC(C)=O
inactive: [1] 8.15% | [2] 5.8% | [3] 0.15% | [4] 6% | [5] 11.4% | [6] -30.4%

COc1ccc(C2C(N)=NCC2c2ccccn2)cc1 (configuration not stated)
inactive: [1] -21.9% | [2] -17.6% | [3] -12.4% | [4] 16.1% | [5] -9.55% | [6] -12.3%

CC(=O)N(c1c(N)[nH]c(=O)n(C)c1=O)C1OC(CO)C(O)C(O)C1O (configuration not stated)
inactive: [1] -1.65% | [2] 2.8% | [3] 19.1% | [4] -5% | [5] 4.3% | [6] 12.4%

O=C1OCC/C1=C\c1cccc2ccccc12
inactive: [1] 5.2% | [2] 2.4% | [3] -3.45% | [4] 12.5% | [5] -5% | [6] 6.35%

CCN(Cc1cccc(S(=O)(=O)O)c1)c1ccc(C(=C2C=CC(=[N+](C)C)C=C2)c2ccc(N(C)C)cc2)c(S(=O)(=O)O)c1
inactive: [1] 8.35% | [2] 54.8% | [3] 28.1% | [4] -8.55% | [5] 11.9% | [6] 26.4%

Cc1noc2c1C(=O)CCC2
inactive: [1] -3.3% | [2] -5.45% | [3] 17.8% | [4] 11.2% | [5] 21.2% | [6] 7.05%

O=[N+]([O-])c1ccc(S(=O)c2ccc([N+](=O)[O-])cc2)cc1
inactive: [1] 24.8% | [2] 11.6% | [3] 5.5% | [4] -11.1% | [5] -1.75% | [6] -4.75%

O=C(Nc1ccc(S(=O)(=O)NC2CCCCC2)cc1)Oc1ccc([N+](=O)[O-])cc1
inactive: [1] 32.5% | [2] 3.55% | [3] 18.4% | [4] 10.8% | [5] 8.4% | [6] 19.4%

CC(C)CNC(=O)O
inactive: [1] 5.15% | [2] -7.1% | [3] -7.5% | [4] -6.15% | [5] -10.8% | [6] -4.75%

Cc1csc(NC(=O)C2C3CCC(O3)C2C(=O)O)n1 (configuration not stated)
inactive: [1] 22.1% | [2] -11.2% | [3] -6.5% | [4] 10.4% | [5] -4.95% | [6] -12.6%

CN(C)CCN(C)C(=N)N
inactive: [1] -10.3% | [2] -4.25% | [3] -6.45% | [4] -7.5% | [5] -6.55% | [6] -10.9%

CC1OC(OC2C(Oc3cc(O)c4c(c3)O[C@H](c3ccc(O)cc3)CC4=O)OC(CO)C(O)C2O)C(O)C(O)C1O (some centres not stated)
inactive: [1] 5.65% | [2] -12% | [3] -5.65% | [4] -3.6% | [5] -0.1% | [6] -46.2%

CCCCCCCCOC1OC(COC(C)=O)C(OC(C)=O)C(OC(C)=O)C1OC(C)=O (configuration not stated)
inactive: [1] -3% | [2] 3.75% | [3] -4.45% | [4] 6.75% | [5] -35.5% | [6] -6.95%

CCOC(=O)C(C)c1nc2ccc(C(F)(F)F)cc2[nH]c1=O (configuration not stated)
inactive: [1] 2.15% | [2] 16.7% | [3] 40.4% | [4] 14.2% | [5] 43.4% | [6] 39.5%

CCCCC(CC)(CO)CCC (configuration not stated)
inactive: [1] -8.75% | [2] -19% | [3] -13.7% | [4] 2.55% | [5] -9.45% | [6] 4%

Nn1c(C23CC4CC(CC(C4)C2)C3)n[nH]c1=S
inactive: [1] 4.35% | [2] 5.65% | [3] 36.1% | [4] -6.85% | [5] 16.6% | [6] 28.1%

CCOC(=O)c1cc(=O)c2cccc(C)c2[nH]1
inactive: [1] 2.3% | [2] 10.7% | [3] -0.95% | [4] -9.3% | [5] -2% | [6] 20.6%

Cc1ccccc1NCC(C)O (configuration not stated)
inactive: [1] -3.05% | [2] 6.15% | [3] -5.9% | [4] -84.5% | [5] -20.4% | [6] -32%

O=C(NC(=O)c1cc(-c2ccccc2)n[nH]1)c1ccccc1
inactive: [1] -71.5% | [2] -10.1% | [3] -14.4% | [4] -6.3% | [5] -20.4% | [6] -10.8%

OCC1OC(n2cnc3c([Se]Cc4ccccn4)ncnc32)C(O)C1O (configuration not stated)
inactive: [1] 40% | [2] -0.6% | [3] 32% | [4] -3.75% | [5] -3.4% | [6] 7.5%

CC1(C)OS2(OC(C)(C)c3ccccc32)c2ccccc21
inactive: [1] -10.2% | [2] 6.85% | [3] 6.5% | [4] 8.75% | [5] 6.3% | [6] 7.65%

CCC(CO)(C(=O)O)c1ccccc1 (configuration not stated)
inactive: [1] 1.85% | [2] 22.2% | [3] 4.95% | [4] 46.9% | [5] 4.6% | [6] 2.3%

CCOC(=O)C(C)(C(=O)OCC)n1cnc2c1c(=O)n(C)c(=O)n2C
inactive: [1] 8.05% | [2] -7.6% | [3] -12.6% | [4] 9.8% | [5] 10.8% | [6] 4.8%

CCCCCCCCNC(C(=O)c1ccccc1)c1ccccc1 (configuration not stated)
inactive: [1] 10.1% | [2] 11.7% | [3] 16% | [4] 14% | [5] 14.2% | [6] 26.8%

CCOC(=O)c1ccc(NC(=O)SCCC(=O)O)cc1
inactive: [1] 20.9% | [2] -19.9% | [3] -7.1% | [4] 15.8% | [5] -10.2% | [6] 13.8%
